Pf Dd2 growth: Plasmodium falciparum Dd2 growth inhibition; P. falciparum Dd2 growth, SYBR Green, 72 h; Potency, µM (doses to about 28.9 µM), hits mostly inhibitors; 120,000 compounds, 4.3% hits; active means well fitted inhibition curve with a large enough effect; further: nearly all actives have a fitted effect of over 65% in size
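Readout: SYBR Green fluorescence, 485 nm excitation, 535 nm emission, after ~16 h lysis at 37C. Before that, Dd2-infected red cells (2.5% hematocrit) grew 72 h with compound, 29 uM top final concentration.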
A number is an active result; 0 = inactive; [ ] = another dose, or the depositor's remark. This excerpt belongs to a sample that is enriched for hits.

SMILES	Pf Dd2 growth
CN(C)C1CCN(c2nccc(C3(c4ccccc4Cl)CCNCC3)n2)C1 (centres undefined)	0
COC(=O)c1c(NC(=O)c2c(OC)cccc2OC)sc2c1CCCC2	0
Clc1cccc(-c2cnc([C@@H]3COCCN3C3CCCCC3)[nH]2)c1	11.2µM
COc1ccc(-c2ccc3nc(-c4ccccc4)oc3c2)c(OC)c1OC	0
CCCS(=O)(=O)c1c(S(=O)(=O)CCC)c2cc(C(C)(C)C)ccn2c1C(=O)c1ccc(OC)c(OC)c1	2.8µM
CCNC(=O)N1CC(Oc2ccccc2-c2nc(-c3cnccn3)no2)C1	0
COCCNC(=O)C[C@@H]1O[C@H](Cn2cc(CN(C)Cc3ccccc3)nn2)[C@@H](O)[C@H]1O	0
O=C(NC(=O)c1ccc(F)cc1)Nc1ccc(-c2cc(C(F)(F)F)nn2-c2ccccc2)cc1	0
CCOC(=O)c1ccc(N2C(=O)c3n[nH]c(-c4cccs4)c3C2c2cccc(F)c2)cc1 (centres undefined)	7.9µM
COc1ccc(C(C)NC(=O)CN2C(=O)NC3(CCC(C)CC3)C2=O)cc1 (centres undefined)	0
CCOc1ccc(NC(=O)Cn2cc(C(=O)c3ccccc3)c3ccccc32)cc1	0
O=C(CCC[C@@H]1[C@H]2CCCN3CCC[C@@H](CN1C(=O)c1ccccc1)[C@@H]23)N1CCCCC1	0
CC1=C[C@@H](CNC(=O)c2cnccn2)[C@H](C(C)C)C[C@H]1Cc1nc2ccccc2[nH]1	0
COc1ccc(-c2nc(C)nc3c2CCN(C(=O)c2ccc(C)cc2)CC3)cc1	0
Fc1ccc(-c2noc(-c3ncn4c3COC(c3ccccc3Cl)C4)n2)cc1 (centres undefined)	0
COC1CCOC2(CCN(C(=O)c3ccoc3)CC2)C1 (centres undefined)	0
O=C1NC2(CCN(Cc3ccccc3)C2)Oc2ccccc21 (centres undefined)	0
CCn1nccc1C(=O)N1CCC(N2C(=O)C(OCC3CC3)C23CCOCC3)CC1 (centres undefined)	0
O=C(N[C@@H]1CN(Cc2cccc(F)c2)C[C@H]1CO)c1ccccc1	0
COc1ccc(NC(=O)c2cnc3c(c2)N(c2ccccc2OC)CCC3)cn1	6.31µM
CCN1CCN(C(=O)c2ccc3c(c2)N(Cc2ccc(Cl)cc2)C(=O)c2ccccc2S3=O)CC1 (centres undefined)	0.5µM
CCc1cccc2c(C(CC(=O)NCCOC)c3ccc(OC)c(OC)c3)c[nH]c12 (centres undefined)	0
O=C(Cn1c(=O)n(Cc2nc(-c3ccccc3)no2)c(=O)c2cc3c(cc21)OCO3)Nc1ccc(Cl)cc1	10µM
O=C(O)c1ccc(-c2ccc(C(=O)O)cn2)cc1	0
CCNC(=O)N1CCc2c(c(-c3nncn3-c3ccccc3)nn2C)C1	0
SMILES	Pf Dd2 growth
CC(=O)N1CCc2nc(-c3ccc(Cl)cc3)nc(-c3ccccc3)c2C1	0
CCc1ccc2occ(CC(=O)N(Cc3ccc(N(C)C)cc3)C3CCS(=O)(=O)C3)c2c1 (centres undefined)	0
CCC(=O)Oc1ccc(/C=C(\C#N)c2nc3ccccc3[nH]2)cc1OC	0
CCn1cc(CNC(=O)c2cc(-c3ccc(C)c(C)c3)nc3ccccc23)c(C)n1	0
CCOc1cc(-c2c(-c3ccccc3)ncn2CCNC(C)=O)ccc1OC	0
Cc1oc2c(c1C(=O)NCCN(C)C)CN(C(=O)c1ccncc1)CC2	0
COCCN1Cc2ccc(Nc3ccc(OC)cc3)nc2C(C)(C(=O)NCC2CC2)C1 (centres undefined)	0
O=C([C@H]1C[C@H](Oc2cccnc2)CN1C(=O)c1ccccc1)N1CCOCC1	0
O=C1NCc2ccccc2CC12CCN(Cc1cc(F)ccc1O)C2 (centres undefined)	11µM
COc1ccc(C2Cn3nnc(-c4noc(-c5ccc(N(C)C)cc5)n4)c3CO2)cc1 (centres undefined)	0
Cc1ccc(N(CC(=O)Nc2ccc(C)c(F)c2)S(=O)(=O)c2c(C)n[nH]c2C)cc1	8.91µM
O=Cc1ccc(-c2cccc(Cl)c2)cc1	0
O=C(Cc1ccccc1)N1CCC2(CC1)CN[S+](=O)([O-])c1ccccc1N2	0
Cc1ccc(-n2c(C3CCN(C(=O)Cc4ccc(Cl)cc4)CC3)n[nH]c2=O)cc1	12.6µM
C[C@@H](NS(=O)(=O)c1ccccc1)c1onc(-c2ccc(Cl)cc2)c1C(=O)O	0
Cn1nc(-c2cccs2)cc1-c1nc(C2CCOC2)no1 (centres undefined)	0
Cn1cccc1C(=O)N1CCOCC1CC(=O)N1CCSCC1 (centres undefined)	0
COc1cc(Cl)ccc1C(=O)N1[C@@H]2CC[C@H]1CC(NC(=O)c1ccncc1)C2 (some centres undefined)	0
O=C(CN1CCCc2nc(C3CC3)ncc2C1=O)NCCN1CCOCC1	0
O=C(Nc1ccc(Oc2ccccc2)cc1)N[C@H]1CO[C@H]2[C@@H]1OC[C@@H]2n1nnnc1Oc1ccc(-n2cncn2)cc1	0
O=C(c1nccc2ccccc12)N1CC(CO)C2(CCNCC2)C1 (centres undefined)	0
Fc1ccccc1-c1noc(-c2nc(-c3ccccc3F)no2)n1	0
